Screening results from PubChem BioAssay.
VP16 counter: inhibits Gal4-VP16 luciferase reporter, ROR gamma counter-screen | Drosophila S2 Gal4-VP16 UAS-luciferase, luminescence, 20 h | Potency, µM (highest dose often 53.6 µM), inactives show at the top dose activity, negative = inhibition, hits mostly inhibitors | actives 3.5% (n = 310,000) | AID 2546;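 further: Gal4-VP16 expression switched on by copper sulfate through the metallothionein promoter; potency means the concentration at half of the fitted maximal effect; nearly all actives have a fitted effect of over 50% in size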
DT40 TDP1 CPT: growth inhibition of DT40 Tdp1-/-;hTDP1 cells with camptothecin (screen for TDP1 inhibitors) | chicken DT40 Tdp1-/-;hTDP1 cells + 20 nM CPT, ATP luminescence, 48 h | Potency, µM (doses to about 46.2 µM), inactives show at the top dose activity change, negative = growth inhibition, actives largely listed as inhibitors | AID 686979 | actives 12% (n = 420,000); further: potency means the concentration at half of the fitted maximal effect; nearly all actives have a fitted effect of over 55% in size
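Chicken DT40 Tdp1-/- cells stably complemented with human TDP1 were seeded at 400 cells/well in medium containing 20 nM camptothecin, exposed to pin-transferred compounds, and grown at 37 °C for at least 48 hr. Viability was read as ATP luminescence.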
RORg inh: blocks mouse ROR gamma transcriptional activity; P51450; Drosophila S2 Gal4-RORgamma UAS-luciferase reporter, 20 h; Potency, µM (highest dose often 53.6 µM), inactives show at the highest dose activity change, negative = inhibition, usual class: inhibitors; actives 5.4% (n = 310,000); AID 2551; further: potency means the concentration at half of the fitted maximal effect; nearly all actives have a fitted effect of over 60% in size
Target sequence (P51450 whole entry, looked up, the tested form may be a part): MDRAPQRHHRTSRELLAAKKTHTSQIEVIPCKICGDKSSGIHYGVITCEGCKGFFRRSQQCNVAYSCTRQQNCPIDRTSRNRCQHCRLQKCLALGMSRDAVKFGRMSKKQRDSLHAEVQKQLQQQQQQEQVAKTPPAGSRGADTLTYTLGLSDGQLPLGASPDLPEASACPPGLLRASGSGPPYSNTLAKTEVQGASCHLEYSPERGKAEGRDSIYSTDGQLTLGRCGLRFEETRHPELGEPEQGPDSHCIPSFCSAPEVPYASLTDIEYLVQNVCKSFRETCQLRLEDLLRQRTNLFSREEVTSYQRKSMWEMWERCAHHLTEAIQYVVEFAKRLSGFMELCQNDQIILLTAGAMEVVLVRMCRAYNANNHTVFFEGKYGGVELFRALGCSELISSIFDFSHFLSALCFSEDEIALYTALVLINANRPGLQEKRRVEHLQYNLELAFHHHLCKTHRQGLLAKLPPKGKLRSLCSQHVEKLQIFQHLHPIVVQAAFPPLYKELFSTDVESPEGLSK
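In this cell-based reporter format, copper sulfate (700 uM final) drives Gal4–ROR gamma fusion expression from a metallothionein promoter in Drosophila Schneider cells; compounds preincubated 1 hr, reporter read after 20 hr at ambient temperature.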
ELG1 repair inh: blocks ELG1-dependent DNA repair in HEK293T cells; HEK293T ELG1-luciferase reporter, luminescence, 16 h; DNA damage induced by 5-fluorouridine; Potency, µM (highest dose often 46.1 µM), inactives show top-dose activity change, negative = inhibition, most hits filed as inhibitors; actives 2.3% (n = 330,000); AID 504467; further: potency means the concentration at half of the fitted maximal effect; nearly all actives have a fitted effect of over 55% in size
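DMSO vehicle served as the neutral condition. Each well held 2,000 cells given 5-fluorouridine plus compound; after 16 hr at 37 °C/5% CO2, ONE-Glo was added and luciferase measured 30 min later.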
IL-1B inflam inh: inhibitors of inflammasome signaling (IL-1 beta secretion) | actives 4.7% (n = 360,000) | AID 743279 | THP-1 LPS/ATP IL-1B secretion, AlphaLISA, 16 h; active compounds read low | activity change, % at 57.5 µM; in the data active means activity change below about -50%; inconclusive means mostly about -30% to -49%
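Secreted IL-1B measured by AlphaLISA bead assay after 16 h compound exposure of THP-1 cells; compounds (final up to 57.5 uM) added 1 h before LPS (250 ng/mL) and ATP (1.25 mM) stimulation; lower signal means less secretion.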
TDP1 cell noCPT: qHTS for Inhibitors of human tyrosyl-DNA phosphodiesterase 1 (TDP1): qHTS in cells in absence of CPT; DT40 Tdp1-/- hTDP1 cells, no CPT, ATP luminescence, 48 h; Potency, µM (series often up to 46.2 µM), for inactives: at the highest dose activity change, negative = growth inhibition, actives largely listed as inhibitors; actives 15% (n = 420,000); AID 686978, 2013; further: potency means the concentration at half of the fitted maximal effect; nearly all actives have a fitted effect of over 55% in size
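Chicken DT40 Tdp1-/- cells stably complemented with human TDP1 were seeded at 400 cells/well with DMSO in place of 20 nM camptothecin. After compound pinning, cells grew at least 48 hr at 37 °C; viability read by CellTiter-Glo luminescence.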
Starred values were filed as active, the others as inactive; ? = inconclusive; / = no result shown; [ ] = dose if it differs, or a comment. An excerpt weighted towards active compounds, which were near 21% of everything screened. Unless noted, the call rests on the fitted dose curve; in most records, active means well fitted curve in the direction sought with a large enough effect; inconclusive means small, poorly fitted or top-dose-only effect, or another doubt; inactive means no such curve, though single readings can be large; an effect the other way counts as inactive or inconclusive. On the % scale 0 is the no-effect control and ±100 the full control effect.

SMILES	VP16 counter	DT40 TDP1 CPT	RORg inh	ELG1 repair inh	IL-1B inflam inh	TDP1 cell noCPT
N#CCSc1ccccc1NC(=O)COC(=O)C1CCN(C(=O)c2ccc(Cl)cc2)CC1	/	2%	/	/	19	-16%
CN(C(=O)c1ccc2c(c1)N(Cc1ccccc1F)C(=O)c1ccccc1S2)C1CCCCC1	/	?	/	/	/	23µM*
N#Cc1c(NC(=O)CSc2ncn(-c3ccccc3)n2)sc2c1CCCC2	2%	-26%	0%	-6%	-5	?
O=C(Nc1ccc2c(c1)OCO2)c1ccccn1	/	-11%	/	?	-29	-20%
C=CCOc1c(Cl)cc(CNc2ccc(N(C)C)cc2)cc1OC	-1%	6.5µM*	25%	11%	0	6.5µM*
Cc1cc(C)c(-c2csc(-c3cc4ccccc4oc3=O)n2)cc1C	/	-27%	/	/	/	?
CCOC(=O)c1cc2sccc2n1CC(=O)N1CCCc2ccccc21	-2%	?	9%	?	-50*	?
CN(C)S(=O)(=O)c1ccc(NC(=O)COC(=O)C2CC3CCCC(C2)C3=O)cc1 (stereo unspecified)	3%	-4%	3%	-8%	4	6%
CCc1ccc2nc(SCC(=O)N3CCCCC3)c(C#N)cc2c1	/	?	/	/	27	?
O=C(C1CCN(S(=O)(=O)c2cccc3nsnc23)CC1)N1CCCc2ccccc21	-25%	-27%	-11%	?	-52*	?
COC(=O)COc1ccc(C(=O)Cn2c(NCCCO)nc3ccccc32)cc1	/	-4%	/	/	-93*	-7%
COc1ccccc1C(=O)Nc1ccc(S(=O)(=O)Nc2cc(C)nc(C)n2)cc1	3%	-3%	-22%	6%	12	1%
Cc1cccc(NC(=O)c2cnn(-c3ccc(F)cc3)c2C2CCNCC2)c1C	7%	-29%	-11%	-8%	-22	-27%
CC(=O)Nc1ccc(NC(=O)c2ccnn2C)cc1	/	-12%	/	/	-9	-36%
O=C(CCSc1nc(-c2ccc3c(c2)OCO3)cc(C(F)(F)F)n1)NCc1ccccc1	1%	?	17%	?	15	15µM*
COc1cc(OC)c(N2CC(C(=O)NCCC3=CCCCC3)CC2=O)cc1Cl (stereo unspecified)	/	?	/	-4%	23	?
Cc1ccc(-c2nc3cnccn3c2Nc2ccc3c(c2)OCO3)cc1	0%	?	42%	?	85	?
COCc1[nH]nc2c1C(c1ccsc1)C(C#N)=C(N)O2 (stereo unspecified)	7%	?	0%	?	-21	-24%
Cc1ccc(/C=N/NC(=O)CCCOc2ccc(Cl)cc2Cl)cc1	?	8.2µM*	-22%	-18%	-77*	10µM*
CN1OC[C@@H]2CN(C(=O)CCc3ccccc3)[C@H](c3ccc(N4CCCCC4)cc3)C[C@@H]21	/	?	/	/	-15	?
CN(C(=O)C(=O)c1cn(CC(=O)N2CCCC2)c2ccccc12)C1CCCCC1	-8%	-14%	4%	1%	-15	-4%
Oc1ccc(Cl)cc1C1C=C(c2ccc3c(c2)OCO3)NC(c2ccc(Cl)cc2)N1 (stereo unspecified)	/	4µM*	/	/	/	6.3µM*
O=C(C[N+]12CCCc3cccc(c31)CCC2)c1ccc2ccccc2c1	/	5µM*	/	/	/	7.1µM*
COc1ccc(C(=O)[C@]2(C)C=C(c3ccc(OC)cc3)[C@H](C)C2)cc1	8%	/	0%	/	/	/
COc1ccccc1CNC(=O)CSc1nc(=O)[nH]c2c1CCC2	/	8%	/	/	/	5%
SMILES	VP16 counter	DT40 TDP1 CPT	RORg inh	ELG1 repair inh	IL-1B inflam inh	TDP1 cell noCPT
Cc1nc2ccccc2c2oc(C(=O)NCC3COc4ccccc4O3)cc12 (stereo unspecified)	?	21µM*	?	15µM*	45	12µM*
COc1cccc(N(C(=O)c2snc(C(N)=O)c2N)C(C(=O)NCC2CCCO2)c2ccc(F)cc2)c1 (stereo unspecified)	?	?	1%	-7%	0	?
Nc1cc(=O)nc(SCC(=O)Nc2ccc(F)cc2)n1-c1cccc(Cl)c1	/	1%	/	/	/	-13%
COc1ccc(C(O)c2ncc(-c3ccccc3OC)[nH]2)cc1 (stereo unspecified)	/	?	/	/	-8	-5%
CCC(=O)c1ccc2c(c1)N(CCCN(C)C)c1ccccc1S2	-3%	?	1%	/	?	21µM*
COc1cc2c(cc1OC)-c1cc(Nc3ccc(N(C)C)cc3)nc(=O)n1CC2	2%	-17%	-28%	?	-58*	?
O=C(Nc1nc(-c2ccc(Br)cc2)ns1)c1ccc(F)cc1	/	?	/	/	/	18µM*
CSc1c(C#N)c(N)nc2sc(C(=O)c3ccccc3)c(N)c12	-2%	-2%	35%	0%	-73*	6%
O=C1C=CC(=O)N1c1ccc(OC(F)F)cc1	4.5µM*	0.41µM*	6.3µM*	21µM*	-91*	0.65µM*
Cc1ccc(-n2cc(CN3CCN(Cc4nccn4C)CC3)c(-c3cccc(C)c3)n2)cc1	-4%	?	10µM*	?	-57*	?
Cc1ccccc1Nc1nc(N)nc(COC(=O)[C@@H](NC(=O)c2c(F)cccc2F)C(C)C)n1	/	10%	/	2%	3	?
CO[C@H]1COC(=O)[C@H](C)NC(=O)C/C=C\[C@@H](C)[C@H](OC)COC(=O)[C@@H](OCc2ccccc2)/C=C\[C@@H]1C	-4%[10 µM]	/	-10%[10 µM]	/	/	/
O=C(NCCCN1CCCC1)c1ccc2c(c1)N(Cc1cccc(Cl)c1)C(=O)c1ccccc1S2(=O)=O	/	?	/	/	-10	?
CC(C)Oc1cccc(C(=O)C2CCCN(C(=O)c3ccc4c(c3)OCO4)C2)c1 (stereo unspecified)	-5%	?	0%	-12%	3	?
O=C(NCC1CCCO1)c1cccc(S(=O)(=O)Nc2ccccc2Cl)c1 (stereo unspecified)	/	-21%	/	/	13	-13%
Cc1cnc(C(=O)OCC(=O)NC(C)c2ccccc2)cn1 (stereo unspecified)	/	3%	/	0%	6	21%
COc1cccc(/C=N/NC(=O)c2ccc([N+](=O)[O-])cc2Cl)c1O	0.63µM*	4.6µM*	0.35µM*	11%	69	4.6µM*
COCCn1c(SCC(=O)Nc2ccc(OC)c(S(N)(=O)=O)c2)nc2ccccc21	?	16µM*	?	?	60	?
COc1ccc2cc(CN(CC3CCCO3)C(=O)Nc3ccccc3OC)c(=O)[nH]c2c1 (stereo unspecified)	0%	4.1µM*	39%	7.3µM*	-27	4.6µM*
